The source of these data is PubChem BioAssay (NCI).

Several values for one entry are separate records, joined by “and”; a condition that tells them apart may be missing. Equal values may be shown once. Compounds without any hit were thinned out: in the full panel of roughly 79,000, 15% have a hit. The source holds several records for some structures; these can differ, active in one and inactive in another. Activity calls are given as the source filed them. Cut-off read from the data, not from the text of the source: active = growth inhibition above about 70%; inactive = the rest.

Assay [1] can be described thus: NCI Yeast Anticancer Drug Screen. Data for the rad50 strain (AID 155).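 Note: 0% = growth of vehicle-only cultures of the same strain.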 The following applies: S. cerevisiae rad50 strain growth inhibition; at 50.0 µM; stronger effect = higher value. The procedure, abridged:
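A DNA repair-deficient yeast mutant serves as the test organism; compound-induced growth inhibition is calculated against vehicle-treated cells.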

A short description of assay [2]: NCI Yeast Anticancer Drug Screen. Data for the mec2-1 strain (AID 157). The conditions noted are these: S. cerevisiae mec2-1 strain, at 50.0 µM, stronger effect = higher value. In a few lines: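 Each compound was tested on mec2-1 yeast, a strain altered in DNA damage repair or cell cycle control. Growth inhibition is reported relative to vehicle.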
A short description of assay [3]: NCI Yeast Anticancer Drug Screen. Data for the sgs1 mgt1 strain (AID 161).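 Note: 0% = growth of cultures given vehicle only.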 The conditions noted are these: S. cerevisiae sgs1 mgt1 strain, at 50.0 µM, stronger effect = higher value. The procedure, abridged: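 Test agents were incubated with a DNA-repair-mutant yeast strain. Growth was then read and compared against vehicle-treated controls.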
A short description of assay [4]: NCI Yeast Anticancer Drug Screen. Data for the cln2 rad14 strain (AID 165).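 Note: 0% = growth equal to vehicle treated cultures.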 The following applies: S. cerevisiae cln2 rad14 strain, at 50.0 µM, stronger effect = higher value. The procedure, abridged:
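Test compounds were added to cln2 rad14 yeast cultures; inhibition of growth was then determined by comparison with vehicle treatment.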

Assay [5] can be described thus: NCI Yeast Anticancer Drug Screen. Data for the bub3 strain (AID 167). The following applies: S. cerevisiae bub3 mutant strain, at 50.0 µM, stronger effect = higher value. In a few lines: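 Inhibition values come from growth of compound-treated mutant yeast normalised to vehicle-treated controls.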
The nature of assay [6]: NCI Yeast Anticancer Drug Screen. Data for the mlh1 rad18 strain (AID 175). The conditions noted are these: S. cerevisiae mlh1 rad18 strain growth inhibition; at 50.0 µM; stronger effect = higher value. In a few lines: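 Inhibition values reflect reduced growth of mutant yeast versus vehicle-treated controls following compound exposure; the mutations affect DNA damage repair.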

For `O=C(O)/C=C/c1ccc(Cl)cc1`, the growth inhibition was 16.8% (inactive) and 8.15% (inactive) in assay [1]; -8.8% (inactive) and -22.6% (inactive) in assay [2]; 16.8% (inactive) and 2.3% (inactive) in assay [3]; -35.3% (inactive) and -6.2% (inactive) in assay [4]; -3.9% (inactive) and -3.4% (inactive) in assay [5]; 26.9% (inactive) and 13.4% (inactive) in assay [6].

Turning to `CC12CCC(C1)C(C)(C)C2OC(=O)c1ccccc1C(=O)O` (stereo unspecified), the growth inhibition in assay [1] was 11.5% (inactive) and 22.9% (inactive); in assay [2], 29.1% (inactive) and -13.2% (inactive); in assay [3], 20.4% (inactive) and -25.9% (inactive); in assay [4], 4.6% (inactive) and -8.6% (inactive); in assay [5], 13.8% (inactive) and 1.3% (inactive); in assay [6], 8.9% (inactive) and 5.2% (inactive).

Take `CC(C(=O)O)C(=O)O.[NH-]C1CCCCC1[NH-].[Pt+2]`: the growth inhibition in assay [1] was 8.5% (inactive) and 16.2% (inactive); in assay [2], 6.7% (inactive) and 5.2% (inactive); in assay [3], -11.1% (inactive) and -3.45% (inactive); in assay [4], 11.2% (inactive) and -0.05% (inactive); in assay [5], 20.4% (inactive) and 21.3% (inactive); in assay [6], 32.3% (inactive) and 34.4% (inactive).

Take `Nc1cccc2cc(S(=O)(=O)O)ccc12`: the growth inhibition in assay [1] is 10.6% (inactive) and -6.9% (inactive); in assay [2], 22.9% (inactive) and -9.85% (inactive); in assay [3], -24.9% (inactive) and -1.25% (inactive); in assay [4], -2.75% (inactive) and -50.2% (inactive); in assay [5] it was -1.65% (inactive) and -11.9% (inactive); in assay [6], -5.5% (inactive) and -35.7% (inactive).

As to `CCOC(=O)C(N)Cc1ccc(O)cc1` (stereo unspecified), the growth inhibition in assay [1] was 16% (inactive) and 0.4% (inactive); in assay [2], 8.05% (inactive) and 6.55% (inactive); in assay [3], -0.85% (inactive) and -11.8% (inactive); in assay [4], 6.25% (inactive) and -19.6% (inactive); in assay [5], 10.7% (inactive) and 1.75% (inactive); in assay [6] it was 23.4% (inactive) and -1.7% (inactive).

Turning to `Cc1ccc(CCO)cc1`, the growth inhibition was 2.3% (inactive) and 2.65% (inactive) in assay [1]; 0.95% (inactive) and 2.6% (inactive) in assay [2]; 6.95% (inactive) and -28.1% (inactive) in assay [3]; 0.5% (inactive) and -47.2% (inactive) in assay [4]; -4.9% (inactive) and -6.4% (inactive) in assay [5]; -2.75% (inactive) and 0.35% (inactive) in assay [6].

Turning to `COc1cc(NCCCNc2c3ccc(Cl)cc3nc3ccc(OC)cc23)c2ncccc2c1`, the growth inhibition in assay [1] is -3.5% (inactive) and 79.2% (active); in assay [2], -13.9% (inactive) and 24% (inactive); in assay [3], 8.15% (inactive) and 70% (active); in assay [4] it was -0.35% (inactive) and 54.1% (inactive); in assay [5], -18.2% (inactive) and 50.2% (inactive); in assay [6], -4.6% (inactive) and 85.9% (active).

In the case of `O=C(O)c1cc(N=C=S)ccc1-c1c2ccc(=O)cc-2oc2cc(O)ccc12`, the growth inhibition in assay [1] is 6.3% (inactive) and 32.9% (inactive); in assay [2], 3.7% (inactive) and 31.5% (inactive); in assay [3], -4.85% (inactive) and 15.3% (inactive); in assay [4], 6% (inactive) and 16.6% (inactive); in assay [5] it was -9.75% (inactive) and -4.1% (inactive); in assay [6], 4.95% (inactive) and 45.9% (inactive).

Turning to `O=C1NC(CCCl)C(=O)NC1CCCl` (stereo unspecified), the growth inhibition is 1.6% (inactive) and -0.7% (inactive) in assay [1]; -2.05% (inactive) and 4.55% (inactive) in assay [2]; -16.1% (inactive) and -3.55% (inactive) in assay [3]; -10.2% (inactive) and -7.55% (inactive) in assay [4]; -1.45% (inactive) and 2.4% (inactive) in assay [5]; 1.6% (inactive) and -1.35% (inactive) in assay [6].

Turning to `NC(N)=NCCCC1NC(=O)C(Cc2ccc(O)cc2)NC1=O` (stereo unspecified), the growth inhibition in assay [1] was 15.3% (inactive) and -3.3% (inactive); in assay [2], 21.8% (inactive) and -3.25% (inactive); in assay [3], 48.9% (inactive) and -4.85% (inactive); in assay [4], -5.05% (inactive) and -8.55% (inactive); in assay [5], 38.2% (inactive) and 3.55% (inactive); in assay [6], 33.2% (inactive) and -1.6% (inactive).

For the molecule `CN(/N=C/c1ccccc1)C(=N)N`, the growth inhibition is -3.6% (inactive) and 5.4% (inactive) in assay [1]; -5.4% (inactive) and 4.15% (inactive) in assay [2]; -10.2% (inactive) and 13.2% (inactive) in assay [3]; -40.6% (inactive) and 11.2% (inactive) in assay [4]; -12.8% (inactive) and -5.6% (inactive) in assay [5]; -2.3% (inactive) and 2.05% (inactive) in assay [6].

`Cc1c2cc(O)c(=O)cc-2oc2cc(O)c(O)cc12`: the growth inhibition in assay [1] was 45.9% (inactive) and 30.5% (inactive); in assay [2], 29.6% (inactive) and 6.2% (inactive); in assay [3], 36.1% (inactive) and 50.1% (inactive); in assay [4] it was 20.9% (inactive) and 31.9% (inactive); in assay [5] it was 36.7% (inactive) and 47.6% (inactive); in assay [6], 40.1% (inactive) and 34.9% (inactive).

In the case of `CCCCCCCCCCCCCCCC[N+](C)(C)CCOC(C)=O`, the growth inhibition in assay [1] was 99.2% (active) and 99% (active); in assay [2] it was 99.5% (active); in assay [3], 99.5% (active); in assay [4], 98.9% (active) and 98.8% (active); in assay [5], 99.2% (active) and 99.3% (active); in assay [6], 99.5% (active) and 99.4% (active).

As to `O=C1Nc2ccccc2C(=O)C1=Ic1ccccc1`, the growth inhibition was 5% (inactive) and -15.9% (inactive) in assay [1]; -11.6% (inactive) and -15.4% (inactive) in assay [2]; -0.55% (inactive) and -9.6% (inactive) in assay [3]; -6% (inactive) and -25.2% (inactive) in assay [4]; -7.1% (inactive) and -4.5% (inactive) in assay [5]; 4.15% (inactive) and 17.8% (inactive) in assay [6].

In the case of `CSCCC(NC(=O)CN)C(=O)O` (stereo unspecified), the growth inhibition is 8.7% (inactive) and -6.35% (inactive) in assay [1]; -14.6% (inactive) and -11.8% (inactive) in assay [2]; 3% (inactive) and -2.45% (inactive) in assay [3]; 14.4% (inactive) and 0.15% (inactive) in assay [4]; -7.15% (inactive) and -13.8% (inactive) in assay [5]; 5.35% (inactive) and -7.05% (inactive) in assay [6].

In the case of `CC1(O)C(=O)OC(CO)C1O` (stereo unspecified), the growth inhibition is 1.4% (inactive) and 7.1% (inactive) in assay [1]; 1.6% (inactive) and 7.15% (inactive) in assay [2]; -3.45% (inactive) and -1% (inactive) in assay [3]; -15.8% (inactive) and -6.6% (inactive) in assay [4]; -5.65% (inactive) and 2.4% (inactive) in assay [5]; 5.1% (inactive) and 3.25% (inactive) in assay [6].

On to `CSCCC(N)C(=O)NCC(=O)O` (stereo unspecified), for which the growth inhibition was -13.8% (inactive) and -37.5% (inactive) in assay [1]; -22.9% (inactive) and -23.1% (inactive) in assay [2]; -10.8% (inactive) and 1.4% (inactive) in assay [3]; 2.9% (inactive) and -35.9% (inactive) in assay [4]; -16.1% (inactive) and -12% (inactive) in assay [5]; -11.4% (inactive) and -8.65% (inactive) in assay [6].

Turning to `N=C(N)SCCc1ccccn1`, the growth inhibition in assay [1] was -30.3% (inactive) and -8.8% (inactive); in assay [2], -27.9% (inactive) and -24.2% (inactive); in assay [3], -35.1% (inactive) and -28% (inactive); in assay [4] it was -16.1% (inactive) and -19.4% (inactive); in assay [5], -44% (inactive) and -39.1% (inactive); in assay [6], -18.4% (inactive) and -1.55% (inactive).

As to `O=c1[nH]c(=O)n(C2OC(CO)C(O)C2O)c2ncncc12` (stereo unspecified), the growth inhibition was 3.15% (inactive) and 12.4% (inactive) in assay [1]; 5.7% (inactive) and 4.75% (inactive) in assay [2]; 31.2% (inactive) and -0.75% (inactive) in assay [3]; 4.9% (inactive) and 8.8% (inactive) in assay [4]; 16.4% (inactive) and -30.4% (inactive) in assay [5]; -39.8% (inactive) and -25.5% (inactive) in assay [6].

As to `O=C1NC2OC(CO)C(O)C(O)C2O1` (stereo unspecified), the growth inhibition is -44.6% (inactive) and -35.5% (inactive) in assay [1]; -7.65% (inactive) and -15.7% (inactive) in assay [2]; -51% (inactive) and -63% (inactive) in assay [3]; -24.5% (inactive) and -10.2% (inactive) in assay [4]; -61.6% (inactive) and -22.9% (inactive) in assay [5]; -64.4% (inactive) and -54.4% (inactive) in assay [6].

Consider `OC/C=C/c1ccccc1`, for which the growth inhibition in assay [1] was 5.7% (inactive) and 14.7% (inactive); in assay [2], 6.7% (inactive) and -3.15% (inactive); in assay [3] it was 12.1% (inactive) and -16.6% (inactive); in assay [4], 10.1% (inactive) and -2.55% (inactive); in assay [5], 2.65% (inactive) and 12.1% (inactive); in assay [6], 14.7% (inactive) and -8.85% (inactive).
